Here are results for 23 molecules from PubChem BioAssay (Tox21).

“And” between values parts separate entries of the source, which are not always exact repeats. Identical values can stand only once. Records with an inconclusive call do not appear. Some structures have more than one record in an assay (separate samples or runs), and their calls can disagree. The source made the active and inactive calls. Calls come from the whole dose curve; as a rule, active = well fitted curve in the direction sought with a large enough effect in the repeat runs; inconclusive = weak or mixed curves; inactive = no such curve, though single readings can be large; an effect the other way counts as inactive or inconclusive.

A short description of experiment [1]: A CellTox Green Cytotoxicity Assay to monitor cytotoxicity in HepG2 cells - 32 hour (AID 1224883). Note: nearly all actives have a fitted effect of over 50% in size. Note: potency is the fitted concentration of half-maximal effect. In outline: (§1)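 Measurements at 0, 8, 16, 24, 32 and 40 h of treatment captured CellTox Green fluorescence in HepG2 cells that had been co-plated with reagent and preincubated 5 h at 37 C/5% CO2.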
The nature of experiment [2]: A CellTox Green Cytotoxicity Assay to monitor cytotoxicity in HEK293 cells - 8 hour (AID 1224884). Note: nearly all actives have a fitted effect of over 35% in size. Note: potency is the fitted concentration of half-maximal effect. The gist of the method:
(§2)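 Tox21 screen in HEK293: membrane-impermeant cyanine dye fluoresces on binding dead-cell DNA; compound pinned 5 h post-seeding, plates held at 37 C, signal read repeatedly through 40 h.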

A short description of experiment [3]: qHTS RealTime-Glo MT Cell Viability Assay in HepG2 cells - 16 hour (AID 1224885). Note: nearly all actives have a fitted effect of over 50% in size. Note: potency is the fitted concentration of half-maximal effect. The gist of the method:
(§3)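 HepG2 cells (600/well) were dispensed with RealTime-Glo reagents, incubated 5 h at 37 °C, then treated with compounds in DMSO for up to 40 h. Nonlytic NanoLuc luminescence reflecting viable cells was read at each stated time point.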

A short description of experiment [4]: A CellTox Green Cytotoxicity Assay to monitor cytotoxicity in HEK293 cells - 16 hour (AID 1224888). Note: nearly all actives have a fitted effect of over 35% in size. Note: potency is the fitted concentration of half-maximal effect. In outline: as §2
Experiment [5] in a line: qHTS RealTime-Glo MT Cell Viability Assay in HepG2 cells - 0 hour (AID 1224889). Note: nearly all actives have a fitted effect of over 50% in size. Note: potency is the fitted concentration of half-maximal effect. In outline: as §3
For orientation: qHTS replaces the single test concentration by a dilution series.

The nature of experiment [6]: A CellTox Green Cytotoxicity Assay to monitor cytotoxicity in HepG2 cells - 8 hour (AID 1224890). Note: nearly all actives have a fitted effect of over 45% in size. Note: potency is the fitted concentration of half-maximal effect. The gist of the method:
as §1

A short description of experiment [7]: qHTS assay to identify small molecule antagonists of the estrogen receptor alpha (ER-alpha) signaling pathway using the BG1 cell line in the presence of 0.1 nM 17-beta-estradiol - cell viability counter screen (AID 1259241). Note: nearly all actives have a fitted effect of over 40% in size. In outline: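 CellTiter-Fluor read (30 min, 37C) on ER-alpha/ERE-luc VM7Luc4E2 cells; 22 hr compound treatment; agonist 0.1 nM E2 final; same-well multiplex.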

A short description of experiment [8]: qHTS assay to identify small molecule antagonists of the androgen receptor (AR) signaling pathway using the MDA cell line in the presence of 0.5 nM R1881 - cell viability counter screen (AID 1259242). Note: nearly all actives have a fitted effect of over 45% in size. In outline: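 Concentration-response screen of compounds for toxicity in MDA-kb2 reporter cells: 16 hr at 37C with 0.5 nM R1881, endpoint live-cell protease fluorescence measured in the reporter wells.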

A short description of experiment [9]: qHTS RealTime-Glo MT Cell Viability Assay in HEK293 cells - 8 hour (AID 1224887). Note: nearly all actives have a fitted effect of over 50% in size. Note: potency is the fitted concentration of half-maximal effect. The gist of the method: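 HEK293 + NanoLuc + prosubstrate, 600 cells/well; 5 h, 37 C/5% CO2; compound 23 nL in DMSO by pintool; 37 C; luminescence read at 0, 8, 16, 24, 32 and 40 h time points.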

`CC(C)CCCCCCCOP(=O)(Oc1ccccc1)Oc1ccccc1`: the Potency entry in experiment [1], in experiment [2], in experiment [3], in experiment [4], in experiment [5] and in experiment [6] was “inactive” in each case. Also, the Potency result in experiment [7] and in experiment [8] was “inactive” each time.
Turning to `NC(=O)CCl`, the Potency entry in experiment [1], in [2], in [3], in [9], in experiment [4] and in experiment [5] was “inactive” each time. The Potency result in experiment [6], in [7] and in [8] was “inactive” each time.
In the case of `OC(c1ccc(Cl)cc1)(c1ccc(Cl)cc1)C(Cl)(Cl)Cl`, the Potency result in experiment [1], in experiment [2], in experiment [3], in experiment [4], in experiment [5] and in [7] was “inactive” in each case. The Potency entry in [8] is “inactive”. Also, the Potency in experiment [9] is 49 µM (active).
Consider `C[C@]12CC[C@H]3[C@@H](CCC4=CC(=O)CC[C@@]43C)[C@@H]1CC[C@@H]2O`, for which the Potency entry in experiment [1], in [2], in [3], in experiment [9], in experiment [4] and in experiment [6] was “inactive” each time. The Potency entry in experiment [7] and in experiment [8] was “inactive” in each case. Besides, in experiment [5], the Potency is 21.7 µM (active).
For `CC1(C)C(/C=C(\Cl)C(F)(F)F)C1C(=O)OC(C#N)c1cccc(Oc2ccccc2)c1` (stereo not drawn), the Potency result in [1], in [2], in experiment [3], in [4], in experiment [5] and in experiment [7] was “inactive” throughout. In addition, in [8], the Potency entry is “inactive”.
For the molecule `CC(C)CC(C)N` (stereo not drawn), the Potency result in experiment [1], in experiment [2], in experiment [3], in experiment [9], in [4] and in experiment [5] was “inactive” each time. Also, the Potency entry in experiment [6], in [7] and in experiment [8] was “inactive” in each case.
Consider `N#CC(Cl)Cl`, for which the Potency entry in experiment [1], in experiment [2], in experiment [3], in experiment [9], in experiment [4] and in experiment [5] was “inactive” each time. The Potency result in [7] and in experiment [8] was “inactive” each time. Also, the Potency in [6] is 1.51 µM (active).
Regarding `Oc1c(Br)c(Br)c(Br)c(Br)c1Br`, the Potency result in [1], in experiment [2], in experiment [3], in experiment [4], in [5] and in experiment [6] was “inactive” in each case. The Potency result in experiment [7] was “inactive”.
For the molecule `CC(=O)[O-].[Tl+]`, the Potency entry in [1], in [2], in [3], in [9], in [4] and in [5] was “inactive” throughout. In addition, the Potency entry in [7] was “inactive”.
`CC(C)[C@H](C(=O)O[C@H](C#N)c1cccc(Oc2ccccc2)c1)c1ccc(Cl)cc1`: the Potency result in experiment [1], in experiment [2], in [3], in experiment [4], in [5] and in [6] was “inactive” each time. Also, the Potency entry in experiment [7] and in experiment [8] was “inactive” in each case.
As for `Oc1cccc(-c2ccccc2)c1`, the Potency result in experiment [1], in experiment [2], in experiment [3], in experiment [4], in experiment [5] and in experiment [6] was “inactive” in each case. For the same molecule, the Potency result in experiment [7] and in experiment [8] was “inactive” in each case.
In the case of `CC1(C)[C@H](C(=O)O[C@H](C#N)c2cccc(Oc3ccccc3)c2)[C@@H]1/C=C(\Cl)C(F)(F)F`, the Potency result in experiment [1], in experiment [2], in experiment [3], in [4], in [5] and in experiment [7] was “inactive” each time. For the same molecule, in experiment [8], the Potency result was “inactive”.
With `CCSC(C)CC1CC(=O)C(/C(CC)=N/OC/C=C/Cl)=C(O)C1` (stereo not drawn), the Potency result in experiment [1], in experiment [2], in [3], in experiment [9], in experiment [4] and in experiment [5] was “inactive” throughout. The Potency entry in [6], in experiment [7] and in experiment [8] was “inactive” in each case.
`CCCCCCCCCCCCCCCC[N+](C)(C)C`: the Potency in experiment [1] was 21.1 µM (active) and 19 µM (active); in experiment [2], 21.1 µM (active) and 49 µM (active); in experiment [3], “inactive and 54.9 µM (active) and 23.9 µM (active)”; in experiment [4] it was 23.7 µM (active) and 49 µM (active) and 19 µM (active); in experiment [6], 54.9 µM (active) and 21.3 µM (active). Further, the Potency result in experiment [5] and in [7] was “inactive” throughout.
Regarding `CCOP(=S)(OCC)SCS(=O)(=O)CC`, the Potency entry in [1], in experiment [2], in experiment [3], in experiment [4], in experiment [5] and in [6] was “inactive” in each case. The Potency entry in experiment [7] and in experiment [8] was “inactive” in each case.
Consider `C[C@@H]1O[C@@H](O[C@@H]2C=C3CC[C@@H]4[C@H](CC[C@]5(C)[C@@H](c6ccc(=O)oc6)CC[C@]45O)[C@@]3(C)CC2)[C@H](O)[C@H](O)[C@H]1O`, for which the Potency result in [1], in experiment [2], in experiment [3], in experiment [9], in experiment [4] and in experiment [5] was “inactive” throughout. The Potency result in experiment [7] and in experiment [8] was “inactive” throughout.
Take `Cc1ccc(OP(=O)(Oc2ccccc2)Oc2ccccc2)cc1`: the Potency entry in experiment [1], in experiment [2], in experiment [3], in [9], in experiment [4] and in experiment [5] was “inactive” throughout. The Potency entry in experiment [7] was “inactive”.
Turning to `O=C/C(Cl)=C(/Cl)C(=O)O`, in [1], the Potency was 54.9 µM (active). Moreover, the Potency entry in [2], in experiment [3], in [9], in experiment [4], in experiment [5] and in experiment [6] was “inactive” throughout. Further, the Potency entry in experiment [7] and in experiment [8] was “inactive” in each case.
`Nc1c(Oc2ccccc2)cc(O)c2c1C(=O)c1ccccc1C2=O`: the Potency entry in [1], in [2], in experiment [3], in experiment [4], in [5] and in experiment [6] was “inactive” throughout. Also, the Potency entry in experiment [8] is “inactive”. Further, in experiment [9], the Potency was 10.7 µM (active).
As to `Nc1ccc(Sc2ccc(N)cc2)cc1`, the Potency in experiment [1] is 4.36 µM (active). Besides, the Potency entry in experiment [2], in experiment [3], in experiment [9], in experiment [5], in [7] and in [8] was “inactive” each time.
For `O=S(=O)(c1ccc(Cl)cc1)c1ccc(Cl)cc1`, the Potency result in [1], in [2], in experiment [3], in [4], in experiment [5] and in [6] was “inactive” each time. For the same molecule, the Potency entry in experiment [7] and in [8] was “inactive” in each case.
For the molecule `CCCCOP(=O)(CCCC)OCCCC`, the Potency entry in experiment [1], in experiment [2], in experiment [3], in experiment [4], in experiment [5] and in experiment [6] was “inactive” each time. For the same molecule, the Potency entry in experiment [7] and in [8] was “inactive” each time.
As to `Clc1ccc(-c2ccc(Cl)c(Cl)c2Cl)c(Cl)c1Cl`, the Potency entry in experiment [1], in [2], in [3], in experiment [9], in experiment [4] and in [5] was “inactive” each time. Also, the Potency result in experiment [7] and in [8] was “inactive” each time.
